# Measurements taken from article PMC4336329 (PLoS ONE, 2015).
# Out of some 310,000 compounds screened, about 14,000 (4.5%) showed an effect of 50% or more. Effects have a minus sign here. Only a selection was taken, and strong results are over-represented in it overall.
# Biological target: human ether-à-go-go-related gene (hERG) potassium channel (human, UniProt Q12809)
# Assay: primary screen, population patch clamp on CHO cells stably expressing hERG; higher = less effect of the substance
# 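Note: peak tail current of the secondary pulse compared with the same well before compound.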
# Chain of human ether-à-go-go-related gene (hERG) potassium channel (Q12809 whole entry, looked up): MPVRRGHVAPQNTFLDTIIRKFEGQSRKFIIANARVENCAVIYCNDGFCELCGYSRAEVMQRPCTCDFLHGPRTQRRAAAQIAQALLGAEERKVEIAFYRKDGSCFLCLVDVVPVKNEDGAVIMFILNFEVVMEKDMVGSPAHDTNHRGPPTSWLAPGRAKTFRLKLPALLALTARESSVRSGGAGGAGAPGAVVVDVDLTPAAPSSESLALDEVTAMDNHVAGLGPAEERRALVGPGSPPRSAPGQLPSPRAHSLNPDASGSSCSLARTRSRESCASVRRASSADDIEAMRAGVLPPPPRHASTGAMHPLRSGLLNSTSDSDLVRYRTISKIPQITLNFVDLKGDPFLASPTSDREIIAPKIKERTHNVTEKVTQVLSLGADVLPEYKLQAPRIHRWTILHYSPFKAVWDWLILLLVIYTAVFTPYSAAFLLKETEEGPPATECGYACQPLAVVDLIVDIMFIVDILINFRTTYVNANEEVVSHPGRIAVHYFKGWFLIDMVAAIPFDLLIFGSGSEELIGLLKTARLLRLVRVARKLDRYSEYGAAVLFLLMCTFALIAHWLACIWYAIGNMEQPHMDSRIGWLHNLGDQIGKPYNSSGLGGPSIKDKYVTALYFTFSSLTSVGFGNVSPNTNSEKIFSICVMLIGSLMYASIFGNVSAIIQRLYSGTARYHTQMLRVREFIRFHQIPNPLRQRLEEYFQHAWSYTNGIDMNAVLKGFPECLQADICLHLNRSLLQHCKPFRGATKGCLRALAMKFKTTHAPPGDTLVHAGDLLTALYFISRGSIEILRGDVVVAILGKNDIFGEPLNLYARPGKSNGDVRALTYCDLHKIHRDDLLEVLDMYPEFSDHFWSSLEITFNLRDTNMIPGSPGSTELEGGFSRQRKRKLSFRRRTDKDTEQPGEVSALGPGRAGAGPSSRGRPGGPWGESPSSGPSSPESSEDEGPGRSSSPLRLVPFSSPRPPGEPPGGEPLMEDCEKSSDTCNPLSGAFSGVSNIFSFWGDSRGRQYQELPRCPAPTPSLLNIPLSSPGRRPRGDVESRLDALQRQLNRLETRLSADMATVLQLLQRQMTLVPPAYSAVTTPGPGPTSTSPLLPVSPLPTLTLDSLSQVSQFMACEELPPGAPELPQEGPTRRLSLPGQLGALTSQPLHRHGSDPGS
row,SMILES,"hERG current change (%, negative = inhibition) at 10uM [%]"
1,CCCn1c2ccccc2c2cnn(CC(=O)NCCN(CC)CC)c(=O)c21,-66.6
2,O=C(NCCCN1CCOCC1)c1ccccc1NS(=O)(=O)c1ccc(Br)cc1,-56.1
3,Nc1nonc1-n1nnc(C(=O)N/N=C/c2ccc(Br)cc2)c1CSC1=NCCS1,-3.36
4,CCCCNc1nc(Nc2ccc(C)c(Cl)c2)c2cnn(C)c2n1,15.3
5,CCN1C(=O)C2(Nc3ccccc3-c3nc4ccccc4n32)c2cc(OC)ccc21 (stereo not drawn),-4.35
6,CCn1c(NC2CCCCC2)nc2ccccc21,-15
7,COc1ccc(C2C3=C(CC(C)(C)CC3=O)Oc3ncn4nc(-c5cccnc5)nc4c32)cc1 (stereo not drawn),-2.59
8,C=CCNC(=S)Nc1ccc(N(C)C)cc1,-6
9,COc1cc(CC(=O)N(C)CC(=O)Nc2cc(C)ccc2C)cc(OC)c1OC,11
10,CC(C)c1ccc(C(=O)NCCCN(C)C)cc1,-17.1
11,COc1ccc(CN(C)C(=O)c2ccccc2Sc2ccccc2C#N)c(OC)c1,0.887
12,N=c1ccccn1CC(O)COc1ccccc1 (stereo not drawn),-3.09
13,CCCCC(=O)Nc1nnc(SCC(=O)NCC2CCCO2)s1 (stereo not drawn),-24.8
14,c1ccc(C[C@H]2CNCCN2CC2(c3ccccc3)CC2)cc1,-14.9
15,O=C(CCC(=O)NNC(=O)c1ccc([N+](=O)[O-])cc1)NCc1ccccc1,10.9
16,CCOC(=O)C1CCCN(C(=S)Nc2cccc(Cl)c2)C1 (stereo not drawn),-5.74
17,O=C(Cc1cccs1)Nc1cccc(C(=O)Nc2ccco2)c1,-37.9
18,Cc1nc(SCC(=O)N2CC(=O)Nc3ccccc32)c2c(C)c(C)sc2n1,-5.65

row,SMILES,"hERG current change (%, negative = inhibition) at 10uM [%]"
1,CCOC(=O)c1cnc2ccc(C(=O)OC)cc2c1NCCN1CCOCC1,-30.2
2,O=C(O)c1ccc(-c2nnn(Cc3ccccc3F)n2)cc1,58.7
3,COc1ccc(OC)c(NS(=O)(=O)c2ccc(-c3coc(C)n3)cc2)c1,0.503
4,CCOc1ccc(S(=O)(=O)n2cc(-c3ccccc3)c(N)n2)cc1,5.5
5,CCN1CCN(c2ccc([N+](=O)[O-])cc2C#N)CC1,-68.2
6,O=C(c1cc(-c2ccc(Cl)cc2)on1)N1CCOCC1,-0.136
7,O=C(OCc1ccc([N+](=O)[O-])cc1)c1cc([N+](=O)[O-])ccc1N1CCOCC1,-76.1
8,Cc1nc(N2CCN(Cc3ccc(Cl)cc3)CC2)c2oc3ccccc3c2n1,-19.3
9,COC(=O)c1ccc(N2CCN(CC(=O)c3ccc(C)cc3)CC2)c([N+](=O)[O-])c1,-65
10,COCCN(C(=O)CCC(=O)Nc1ccccn1)C(C(=O)NC(C)C)c1ccc(Cl)cc1 (stereo not drawn),-5.58
11,O=C(c1cc(-c2ccncc2)nc2ccc(Br)cc12)N1CCN(Cc2ccc3c(c2)OCO3)CC1,-56.5
12,CCN(Cc1ccccc1)Cc1c(C)[nH]c2c(C)c(C)ccc2c1=O,-40.6
13,CN(C)/C=C/C(=C\C(=O)C(F)(F)F)Nc1ccc(C(F)(F)F)cc1,2.83
14,N=c1c2c3c(sc2ncn1CCCO)CCCC3,-19.5
15,Cc1ccc(SCCNC(=O)/C=C/c2ccc(Cl)cc2)cc1,-0.0121
16,CCc1ccc(NC(=O)CN(c2cc(C)cc(C)c2)S(=O)(=O)c2c(C)[nH]c(=O)[nH]c2=O)cc1,-33.7
17,Cc1cccc(NC(=O)c2cc3c(s2)-c2c(C)cccc2OC3)n1,29.2
18,O=C(CSc1nc2nn(-c3ccccc3)c(=O)c-2c2n1CCCCC2)Nc1ccc(F)cc1F,-63.2
